These results are taken from PubChem BioAssay.

Assay [1] can be described thus: yeast TOR pathway RPL19A-GFP modulators, primary screen, cell-based, S. cerevisiae, multiplex flow cytometry (AID 1862; in the data active means percent of DMSO control GFP below about 86%;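 further: lower values mimic rapamycin by blocking the RPL19A rise seen in DMSO cells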). The following applies: S. cerevisiae RPL19A-GFP strain, flow cytometry fluorescence, 3 h; at 10 µM; stronger effect = lower value. For orientation: In flow cytometry, cells or beads pass a laser one at a time.
A short description of assay [2]: modulators of MEP2-GFP levels in yeast, primary screen, S. cerevisiae, multiplex flow cytometry (AID 1867;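 active means GFP response, as percent of the DMSO control, above the screen-wide mean plus 3 SD, about 139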;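 further: median GFP channel fluorescence of barcode-gated MEP2-GFP cells measured by flow cytometry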). The following applies: S. cerevisiae MEP2-GFP strain, 3 h, at 10 µM, stronger effect = higher value, 100% means same as DMSO wells.
Assay [3] can be described thus: modulators of CIT2-GFP expression in yeast, primary screen, S. cerevisiae, GFP fusion, multiplex flow cytometry (AID 1870;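 active means percent response above a set limit, the screen-wide mean plus 3 SD, cut at about 130% in these data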;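 further: barcoded CIT2-GFP strain pooled with four other GFP strains with rapamycin as positive control; median GFP fluorescence per well over plate mean of DMSO wells so 100% = DMSO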). The following applies: 3 h, at 10 µM, stronger effect = higher value.
The nature of assay [4]: modulators of LAP4-GFP expression in yeast, primary screen, S. cerevisiae, multiplex flow cytometry (AID 1873;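 active means GFP signal, as percent of the solvent control, above the screen mean plus 3 SD, about 149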). The following applies: 3 h, at 10 µM, stronger effect = higher value.
A short description of assay [5]: modulators of AGP1-GFP expression in yeast TOR pathway, primary screen, cell-based, multiplex flow cytometry, S. cerevisiae (AID 1887;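 active means GFP signal above the screen-wide mean plus 3 SD, that is over about 124.5% of the solvent control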;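 further: AGP1-GFP fusion strain of S. cerevisiae within a five-strain barcoded multiplex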). The following applies: 3 h, at 10 µM, stronger effect = higher value.
Assay [6] is described as follows: inhibitors of CD8+ T cell-vesicle binding, pilot screen, LFA-1/ICAM-1 modulator project, MLPCN validation set, flow cytometry (AID 2523;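 active means response below a set limit, under 55% cells CD8-positive and vesicle-bound, and CD8 cells' 90th-percentile brightness under 279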;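 on vesicle binding response: mean PE anti-B7-1 fluorescence of CD8+ cells relative to row control; 100% = QL9-loaded vesicles with DMSO vehicle in the same plate row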). The following applies: 2C mouse CD8+ T cells, at 7 µM, stronger effect = lower value; double positive events: measured here: CD8+/vesicle+ event percentage.
Assay [7] addresses Integrin beta-1 (Homo sapiens) + Integrin alpha-4 (Homo sapiens) (UniProt P13612+P05556). Description: inhibition of HUTS-21 binding to VLA-4, pilot screen, VLA-4 allosteric modulator project, U937 cells, HUTS-21 mAb, flow cytometry, validation set (AID 2674;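 active means inhibition above 50%, about 3 SD of the validation set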;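 further: antibody binding induced by the VLA-4 ligand LDV present at three times its Kd; 0% = LDV ligand with antibody and no compound and 100% = antibody without LDV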). The following applies: HUTS-21 LIBS mAb binding, at 6.7 µM, stronger effect = higher value, binding induced by LDV ligand.
The nature of assay [8]: superoxide lowering in aged yeast cells, pilot screen, validation compound set (AID 2706;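 active means superoxide response below 65% of plate, a cut near 3 SD across the whole screen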;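 further: yeast exposed to compound for one week at 30 degrees C before staining; 100% = mean of all compound wells on the same plate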). The following applies: S. cerevisiae aging, superoxide DHE fluorescence; at 10 µM; stronger effect = lower value.
Assay [9] concerns the target Beta-adrenergic receptor kinase 1 (Homo sapiens) (UniProt P25098). Description: GRK2 binders displacing RNA aptamer, biochemical, validation, human GRK2, bead flow cytometry (AID 488806;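 active means aptamer binding inhibition above 30%, about 3 SD of noise from non-fluorescent compounds; inactive means inhibition at or below 30%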). The following applies: bead-bound GRK2, FAM-aptamer displacement, at 10 µM, stronger effect = higher value.
For assay [10], the target named is Beta-2 adrenergic receptor (Homo sapiens) (UniProt P07550). The assay is described as follows: beta2AR agonists driving receptor internalization, pilot screen, cell-based, FAP fluorogen, flow cytometry, validation set (AID 504459;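 active means percent response above 42, roughly 3 SD of non-fluorescent test compounds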;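 further: agonist-driven loss of surface beta2AR via internalization measured by FAP dye flow cytometry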). The following applies: Am2.2-beta2AR cells, FAP surface receptor flow cytometry; at 10 µM; stronger effect = higher value.
Beta-2 adrenergic receptor (Homo sapiens), sequence (P07550 whole entry, looked up): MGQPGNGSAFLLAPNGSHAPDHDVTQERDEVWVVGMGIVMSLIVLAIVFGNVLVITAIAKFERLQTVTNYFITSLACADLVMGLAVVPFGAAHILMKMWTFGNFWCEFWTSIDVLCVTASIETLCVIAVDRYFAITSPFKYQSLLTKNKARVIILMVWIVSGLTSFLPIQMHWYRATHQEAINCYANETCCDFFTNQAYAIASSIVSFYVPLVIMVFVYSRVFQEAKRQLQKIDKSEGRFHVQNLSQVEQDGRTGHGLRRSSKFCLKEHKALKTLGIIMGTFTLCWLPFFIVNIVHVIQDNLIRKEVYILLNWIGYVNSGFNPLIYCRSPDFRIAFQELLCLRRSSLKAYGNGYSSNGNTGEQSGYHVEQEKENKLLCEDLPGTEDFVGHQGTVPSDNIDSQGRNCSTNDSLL
Assay [11] has as its target AP-2 complex subunit beta (Homo sapiens) (UniProt P63010). Description: inhibitors of arrestin peptide binding to AP2, pilot screen, biochemical, validation set, GST-AP2 beads, flow cytometry (AID 504541;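 active means inhibition above 54%, about 3 SD of non-fluorescent compounds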;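 further: AP2 carries R879A mutation and is captured from E. coli lysate; bead-bound FITC arrestin peptide fluorescence measuring arrestin peptide binding to AP2; 0% = DMSO wells and 100% = excess unlabeled arrestin peptide control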). The following applies: FITC arrestin peptide, at 10 µM, stronger effect = higher value, AP2 beta2 appendage fragment, R879A mutant.
Assay [12] can be described thus: yeast V-ATPase proton transport modulators, S. cerevisiae, pHLuorin, HTS validation (AID 504600; in the data active means response above about 15%;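 further: plate controls were DMSO for no effect and reference compound for full effect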). The following applies: S. cerevisiae pHLuorin cytosolic pH, at 10 µM, stronger effect = higher value.
Assay [13] has as its system anti-desmoglein-3 scFv antibody binding to human DSG3. The assay is described as follows: inhibitors of anti-DSG3 scFv binding to DSG3, pilot screen, biochemical, validation compound set, bead-based, flow cytometry (AID 588368;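 active means binding below the plate cutoff, the plate median minus 3 SD, with a reading above zero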;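 further: signal is the median channel fluorescence of bead-bound GFP antibody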). The following applies: Protein G beads, DSG3-Fc, scFv-GFP binding, at 10 µM, stronger effect = lower value.
A short description of assay [14]: inhibitors of fungal efflux pumps CDR1, CDR2, MDR1, pilot screen, validation compound set, multiplex, phenotypic (AID 588506;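 active means efflux inhibition above 0.42, the validation set average plus 4 SD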;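 further: Nile Red retained in cells so higher fluorescence means more efflux inhibition; 0 = negative control wells and 1 = enniatin B 25 µM full block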). The following applies: S. cerevisiae pump-expressing triplex, Nile Red efflux flow cytometry; at 10 µM; stronger effect = higher value; the pumps come from Candida albicans.
Assay [15] deals with ATP-binding cassette sub-family B member 6 (Homo sapiens) (UniProt Q9NP58). The assay is described as follows: ABCB6 transporter inhibitors, pilot screen, K562-ABCB6 cells, flow cytometry, validation set (AID 588550;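 active means inhibition above the screen-wide mean plus 3 SD, about 51%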;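 further: 0% = DMSO wells and 100% = benzethonium chloride 70 µM positive control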). The following applies: K562-ABCB6 porphyrin accumulation, 1 h, at 10 µM, stronger effect = higher value.
ATP-binding cassette sub-family B member 6 (Homo sapiens), sequence (Q9NP58 whole entry, looked up): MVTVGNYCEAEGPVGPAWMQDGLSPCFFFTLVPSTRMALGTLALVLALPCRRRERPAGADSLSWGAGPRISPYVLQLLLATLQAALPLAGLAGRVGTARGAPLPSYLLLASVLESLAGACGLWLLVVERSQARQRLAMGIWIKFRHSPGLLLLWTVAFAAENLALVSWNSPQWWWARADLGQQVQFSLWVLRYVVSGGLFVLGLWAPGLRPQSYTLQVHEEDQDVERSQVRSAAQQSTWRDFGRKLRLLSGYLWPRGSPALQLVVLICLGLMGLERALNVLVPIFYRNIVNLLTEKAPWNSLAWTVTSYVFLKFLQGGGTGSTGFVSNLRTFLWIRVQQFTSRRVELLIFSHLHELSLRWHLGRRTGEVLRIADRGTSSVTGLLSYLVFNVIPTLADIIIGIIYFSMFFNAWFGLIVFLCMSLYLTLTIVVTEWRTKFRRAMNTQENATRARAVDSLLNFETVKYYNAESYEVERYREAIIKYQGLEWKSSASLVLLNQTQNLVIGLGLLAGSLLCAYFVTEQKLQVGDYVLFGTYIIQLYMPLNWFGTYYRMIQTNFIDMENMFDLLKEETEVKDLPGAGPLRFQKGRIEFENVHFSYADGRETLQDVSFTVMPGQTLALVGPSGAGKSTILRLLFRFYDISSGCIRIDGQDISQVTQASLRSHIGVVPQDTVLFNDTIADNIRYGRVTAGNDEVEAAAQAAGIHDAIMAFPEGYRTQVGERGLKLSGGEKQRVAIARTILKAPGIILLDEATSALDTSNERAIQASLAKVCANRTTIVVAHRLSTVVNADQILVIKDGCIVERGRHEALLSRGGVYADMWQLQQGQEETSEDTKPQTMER
The nature of assay [16]: promoters of myeloid differentiation in arrested cells, primary screen, cell-based, GFP/MAC1 double positive, flow cytometry, validation set (AID 588685).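 Further: compound exposure lasts four days before antibody staining and flow analysis; 0% = DMSO wells and 100% = 5 µM fulvestrant positive control.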 The following applies: ER-HoxA9 marrow cells, stronger effect = higher value, normalized: vehicle 0, fulvestrant 100.

Results filed as inconclusive are left out. Calls of active or inactive are those of the source.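 How the source made its calls, unless noted: active means differentiation response of at least 50%, scaled between solvent and reference control, from cells with both markers; inactive means the rest.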

Beta-adrenergic receptor kinase 1 (Homo sapiens), sequence (P25098 whole entry, looked up): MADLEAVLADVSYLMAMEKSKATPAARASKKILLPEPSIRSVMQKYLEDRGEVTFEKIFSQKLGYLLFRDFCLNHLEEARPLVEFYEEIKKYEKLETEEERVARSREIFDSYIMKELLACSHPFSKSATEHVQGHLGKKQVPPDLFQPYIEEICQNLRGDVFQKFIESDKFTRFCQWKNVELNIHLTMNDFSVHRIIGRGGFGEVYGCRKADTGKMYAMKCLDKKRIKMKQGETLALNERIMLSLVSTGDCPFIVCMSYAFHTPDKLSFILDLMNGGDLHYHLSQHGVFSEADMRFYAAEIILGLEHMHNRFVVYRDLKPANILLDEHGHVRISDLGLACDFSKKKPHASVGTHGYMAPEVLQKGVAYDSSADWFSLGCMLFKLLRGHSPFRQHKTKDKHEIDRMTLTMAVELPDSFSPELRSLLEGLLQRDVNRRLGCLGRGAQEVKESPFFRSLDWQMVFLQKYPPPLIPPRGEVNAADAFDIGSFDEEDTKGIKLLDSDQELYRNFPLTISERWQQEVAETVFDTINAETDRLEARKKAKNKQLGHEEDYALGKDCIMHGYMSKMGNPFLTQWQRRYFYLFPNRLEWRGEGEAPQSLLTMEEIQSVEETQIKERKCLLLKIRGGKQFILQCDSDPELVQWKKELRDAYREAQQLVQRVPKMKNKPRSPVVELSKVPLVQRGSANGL
AP-2 complex subunit beta (Homo sapiens), sequence (P63010 whole entry, looked up, the tested form may be a part, one chain of several): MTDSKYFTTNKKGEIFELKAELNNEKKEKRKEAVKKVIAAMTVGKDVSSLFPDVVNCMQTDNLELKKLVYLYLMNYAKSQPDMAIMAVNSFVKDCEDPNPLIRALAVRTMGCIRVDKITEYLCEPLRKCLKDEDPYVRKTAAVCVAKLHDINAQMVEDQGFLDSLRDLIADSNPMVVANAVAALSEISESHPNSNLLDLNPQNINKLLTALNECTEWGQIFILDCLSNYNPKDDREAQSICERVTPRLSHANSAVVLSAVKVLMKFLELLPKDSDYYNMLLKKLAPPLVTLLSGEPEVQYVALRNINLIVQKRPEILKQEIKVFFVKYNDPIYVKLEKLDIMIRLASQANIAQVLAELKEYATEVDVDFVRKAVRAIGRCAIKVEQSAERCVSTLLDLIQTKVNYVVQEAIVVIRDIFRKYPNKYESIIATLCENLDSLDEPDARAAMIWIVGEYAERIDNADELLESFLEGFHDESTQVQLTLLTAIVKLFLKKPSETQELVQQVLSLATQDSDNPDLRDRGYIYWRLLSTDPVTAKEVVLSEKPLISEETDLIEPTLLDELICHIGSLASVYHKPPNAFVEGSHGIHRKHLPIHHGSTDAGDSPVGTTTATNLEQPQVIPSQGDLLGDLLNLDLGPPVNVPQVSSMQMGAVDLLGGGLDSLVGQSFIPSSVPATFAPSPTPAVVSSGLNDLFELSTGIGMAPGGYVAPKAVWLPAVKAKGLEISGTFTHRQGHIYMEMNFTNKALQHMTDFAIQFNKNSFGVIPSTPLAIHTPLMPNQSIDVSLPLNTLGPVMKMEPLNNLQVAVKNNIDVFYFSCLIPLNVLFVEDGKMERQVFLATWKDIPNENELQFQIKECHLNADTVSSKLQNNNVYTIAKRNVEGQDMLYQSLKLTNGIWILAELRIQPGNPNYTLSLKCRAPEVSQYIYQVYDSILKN
Integrin beta-1 (Homo sapiens) + Integrin alpha-4 (Homo sapiens), sequence (P05556 whole entry, looked up): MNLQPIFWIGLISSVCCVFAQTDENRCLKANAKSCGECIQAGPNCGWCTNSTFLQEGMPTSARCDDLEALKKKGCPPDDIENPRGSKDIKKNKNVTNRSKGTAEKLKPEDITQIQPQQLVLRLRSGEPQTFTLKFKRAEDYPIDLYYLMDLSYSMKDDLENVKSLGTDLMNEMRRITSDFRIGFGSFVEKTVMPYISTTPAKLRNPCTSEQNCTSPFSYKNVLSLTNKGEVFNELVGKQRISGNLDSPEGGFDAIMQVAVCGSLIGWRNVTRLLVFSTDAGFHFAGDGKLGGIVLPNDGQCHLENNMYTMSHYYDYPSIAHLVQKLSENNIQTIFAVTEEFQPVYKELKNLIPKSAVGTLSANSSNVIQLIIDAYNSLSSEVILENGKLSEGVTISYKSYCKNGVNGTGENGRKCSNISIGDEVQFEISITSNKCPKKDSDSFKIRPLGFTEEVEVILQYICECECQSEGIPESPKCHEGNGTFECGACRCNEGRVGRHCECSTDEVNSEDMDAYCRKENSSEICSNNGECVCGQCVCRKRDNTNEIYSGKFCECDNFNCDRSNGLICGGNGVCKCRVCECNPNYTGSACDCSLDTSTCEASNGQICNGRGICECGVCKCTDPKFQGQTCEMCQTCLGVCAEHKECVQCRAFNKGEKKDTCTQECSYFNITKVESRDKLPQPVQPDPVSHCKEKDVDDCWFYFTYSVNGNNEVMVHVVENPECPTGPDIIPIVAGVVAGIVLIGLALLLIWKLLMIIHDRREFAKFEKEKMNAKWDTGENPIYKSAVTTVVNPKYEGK
Integrin beta-1 (Homo sapiens) + Integrin alpha-4 (Homo sapiens), sequence (P13612 whole entry, looked up): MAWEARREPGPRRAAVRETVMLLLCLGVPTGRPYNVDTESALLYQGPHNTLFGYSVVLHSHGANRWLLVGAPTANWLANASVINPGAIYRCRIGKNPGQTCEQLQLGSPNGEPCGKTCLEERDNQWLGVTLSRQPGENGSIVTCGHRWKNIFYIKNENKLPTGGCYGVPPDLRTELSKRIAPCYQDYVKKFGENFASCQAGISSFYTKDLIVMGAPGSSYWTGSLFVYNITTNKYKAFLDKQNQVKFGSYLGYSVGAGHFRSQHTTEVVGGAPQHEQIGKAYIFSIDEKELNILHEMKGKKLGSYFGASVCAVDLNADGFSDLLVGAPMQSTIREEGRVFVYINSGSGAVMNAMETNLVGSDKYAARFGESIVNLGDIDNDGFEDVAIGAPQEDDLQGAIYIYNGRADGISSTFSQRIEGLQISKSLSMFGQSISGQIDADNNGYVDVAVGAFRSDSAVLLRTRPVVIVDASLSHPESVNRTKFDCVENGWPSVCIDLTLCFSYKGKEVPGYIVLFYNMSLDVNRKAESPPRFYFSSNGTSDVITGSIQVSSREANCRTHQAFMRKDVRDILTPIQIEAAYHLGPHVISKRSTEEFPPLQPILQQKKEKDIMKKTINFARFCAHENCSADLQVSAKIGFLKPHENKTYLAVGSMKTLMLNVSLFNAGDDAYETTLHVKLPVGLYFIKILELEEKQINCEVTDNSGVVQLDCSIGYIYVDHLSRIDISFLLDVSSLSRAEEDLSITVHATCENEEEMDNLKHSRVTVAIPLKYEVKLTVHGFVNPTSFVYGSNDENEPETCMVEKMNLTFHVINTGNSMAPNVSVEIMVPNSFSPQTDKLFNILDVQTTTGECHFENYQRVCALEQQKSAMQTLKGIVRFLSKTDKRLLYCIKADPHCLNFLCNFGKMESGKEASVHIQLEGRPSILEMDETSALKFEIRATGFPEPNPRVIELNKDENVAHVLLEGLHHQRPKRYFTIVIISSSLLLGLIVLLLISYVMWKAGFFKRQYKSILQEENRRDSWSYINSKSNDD

For the compound `CC1CC(OC(=O)C(O)c2ccccc2)CC(C)(C)N1C` (stereo not given), the percent of DMSO control GFP in assay [1] is 94.4% (inactive). For the same compound, the GFP response vs DMSO in assay [2] is 112% (inactive); in assay [4], 111% (inactive). The percent response of DMSO control in [3] is 94.8% (inactive). For the same compound, the GFP response, % of DMSO in assay [5] was 97.5% (inactive). The same compound registered a double positive events in assay [6] of 57.9%. Moreover, the vesicle binding response in [6] is 217% (inactive). The inhibition is -8.62% (inactive) in [7], -13.2% (inactive) in [11] and 5% (inactive) in assay [15]. Further, in assay [8], the superoxide response (% of plate) is 99.3% (inactive). Also, the aptamer binding inhibition in assay [9] was 0% (inactive). Moreover, the response was 0.13% (inactive) in assay [10] and 7.51% (inactive) in assay [12]. Besides, in [13], the binding (% of control) is 103% (inactive). Also, in [14], the efflux inhibition (fraction of control) is -0.03 (inactive). The differentiation response in assay [16] was -18.4% (inactive).
For the compound `CC(=O)[C@H]1CC[C@H]2[C@@H]3C[C@H](C)C4=CC(=O)CC[C@]4(C)[C@H]3[C@@H](O)C[C@]12C`, the percent of DMSO control GFP in [1] is 95.9% (inactive). Moreover, the figures for the GFP response vs DMSO in assay [2] and in assay [4] were 116% (inactive) and 86.9% (inactive), respectively. Further, the percent response of DMSO control in assay [3] was 102% (inactive). In addition, the GFP response, % of DMSO in assay [5] is 92.6% (inactive). In assay [6], the double positive events was 63.6%. The vesicle binding response in assay [6] is 151% (inactive). Also, the results for the inhibition in assay [7], in assay [11] and in assay [15] were 2.58% (inactive), -0.56% (inactive) and 9% (inactive), respectively. In addition, the superoxide response (% of plate) in [8] was 95.6% (inactive). In assay [9], the aptamer binding inhibition was 8% (inactive). Further, the results for the response in assay [10] and in assay [12] were -10% (inactive) and 2.7% (inactive), respectively. Moreover, in assay [13], the binding (% of control) was 108% (inactive). Besides, the efflux inhibition (fraction of control) in assay [14] is 0.09 (inactive). The differentiation response in [16] is -2.46% (inactive).
As to `CCC1(c2ccccc2)NC(=S)N(c2ccc(C)c(C)c2)N1` (stereo not given), the percent of DMSO control GFP in assay [1] is 100% (inactive). Moreover, the GFP response vs DMSO in assay [2] was 106% (inactive); in [4], 108% (inactive). The percent response of DMSO control in [3] is 105% (inactive). Also, the GFP response, % of DMSO in assay [5] is 108% (inactive). The compound also registered a double positive events in assay [6] of 59.8%. Also, the vesicle binding response in [6] is 184% (inactive). Also, the figures for the inhibition in assay [7], in assay [11] and in assay [15] were 5.69% (inactive), 1.79% (inactive) and 3% (inactive), respectively. In addition, the superoxide response (% of plate) in [8] is 107% (inactive). The aptamer binding inhibition in assay [9] is 2% (inactive). Besides, the response in assay [10] was -12.6% (inactive); in assay [12], 2.75% (inactive). Also, in assay [13], the binding (% of control) is 105% (inactive). Further, the efflux inhibition (fraction of control) in assay [14] is 0.04 (inactive). Besides, the differentiation response in [16] was -12.9% (inactive).
With `O=C1c2cccc3cccc(c23)C(=O)N1c1ccccn1`, the percent of DMSO control GFP in assay [1] was 107% (inactive). Also, the GFP response vs DMSO was 101% (inactive) in [2] and 97.3% (inactive) in [4]. For the same compound, the percent response of DMSO control in assay [3] was 109% (inactive). In addition, the GFP response, % of DMSO in assay [5] was 107% (inactive). In assay [6], this compound displayed a double positive events of 58.2%. Also, the vesicle binding response in [6] is 79.7% (inactive). For the same compound, the inhibition in assay [7] is 9.92% (inactive); in [11], 1.31% (inactive); in [15], -11% (inactive). Also, in assay [8], the superoxide response (% of plate) was 107% (inactive). Besides, the aptamer binding inhibition in [9] was 4% (inactive). The results for the response in assay [10] and in [12] were -9.79% (inactive) and 3% (inactive), respectively. In assay [13], the binding (% of control) was 95.3% (inactive). Further, the efflux inhibition (fraction of control) in [14] was -0.07 (inactive). Besides, the differentiation response in assay [16] was -1.71% (inactive).
Turning to `CC(C)Oc1cccc(C(=O)N2CCCC2)c1`, the percent of DMSO control GFP in [1] was 102% (inactive). Moreover, the results for the GFP response vs DMSO in assay [2] and in assay [4] were 106% (inactive) and 99.9% (inactive), respectively. Also, the percent response of DMSO control in assay [3] was 94.2% (inactive). Besides, the GFP response, % of DMSO in assay [5] is 100% (inactive). Besides, the double positive events in assay [6] came out at 64.7%. In assay [6], the vesicle binding response was 221% (inactive). Further, the inhibition in assay [7] is -4.6% (inactive); in assay [11] it was -4.57% (inactive); in [15], -4% (inactive). Besides, in assay [8], the superoxide response (% of plate) was 101% (inactive). Further, the aptamer binding inhibition in assay [9] was 0% (inactive). The response in assay [10] is -9.83% (inactive); in [12], 1.82% (inactive). In addition, the binding (% of control) in assay [13] is 93.2% (inactive). Also, the efflux inhibition (fraction of control) in [14] is 0.14 (inactive). In assay [16], the differentiation response is 9.04% (inactive).

Usually inhibition stands for the relative decrease from the control value, in per cent.
